Measured values as given in PubChem BioAssay (Tox21).
Records with an inconclusive call do not appear. A call without a number means that no potency is given here. Values without a mark were called inactive. Active and inactive are the calls of the source. The call rests on the fitted dose curve; in most records, active means well fitted cell-killing curve with a large enough effect in the repeat runs; inconclusive means weak or mixed curves, or effect the other way; inactive means flat fitted curve, though single readings scatter.

Legend:
[1] = cAMP Responsive Elements (CRE) small molecule antagonists, cell-based qHTS assay: qHTS cell viability counter screen (AID 2060913); conditions: CRE-bla HEK293T viability, CellTiter-Glo luminescence, 5 h; series mostly up to 92.4 µM; further: nearly all actives have a fitted effect of over 40% in size
Summary of the method: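 Cytotoxicity read in the same wells as the CRE-bla HEK293T antagonist assay: after 3 h compound with 0.25 uM NKH477 final and 2 h beta-lactamase substrate, CellTiter-Glo luminescence measured.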

[2] = cAMP Responsive Elements (CRE) small molecule agonists, cell-based qHTS assay: qHTS cell viability counter screen (AID 2060914); conditions: CRE-bla HEK293T viability, CellTiter-Glo luminescence, 5 h; series mostly up to 92.4 µM;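 further: viability read after 3 h of compound exposure; nearly all actives have a fitted effect of over 50% in size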
Summary of the method: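 CRE-bla HEK293T cells in 10% dialyzed FBS medium were exposed to compounds for 3 h at 37C after 18 h plating. CellTiter-Glo was then added in the same wells, and luminescence was read after 30 min at room temperature.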

Cn1c(=O)c2c(ncn2CC2OCCO2)n(C)c1=O
Potency [1]: inactive | Potency [2]: inactive

CN(C)CCCCl
Potency [1]: inactive | Potency [2]: inactive

Cc1ccc(C)c(N)c1
Potency [1]: inactive | Potency [2]: inactive

CCCC(CC)CCCCCCCN (centres undefined)
Potency [1]: inactive | Potency [2]: inactive

CCOC(=O)C1OC1c1ccccc1 (centres undefined)
Potency [1]: inactive | Potency [2]: inactive

CN(C)CCCN1c2ccccc2CCc2ccccc21
Potency [1]: inactive | Potency [2]: inactive

COc1ccc(N)c(C)c1
Potency [1]: inactive | Potency [2]: inactive

CCCCCCCCCCCCCC(=O)OC(C)C
Potency [1]: inactive | Potency [2]: inactive

CC1(C)OC(=O)Nc2ccc(Br)cc21
Potency [1]: inactive | Potency [2]: inactive

Cc1ccc(N/N=c2\c(=O)cc/c(=N\Nc3ccc(S(=O)(=O)O)cc3)c2=O)c(C)c1
Potency [1]: inactive | Potency [2]: inactive

CC(C)Cc1nccs1
Potency [1]: inactive | Potency [2]: inactive

NC(Cc1ccc(Cl)cc1)C(=O)O (centres undefined)
viability change, negative = cytotoxic [1]: 9.93% [at 0.349 µM] | activity change, negative = cytotoxicity [2]: -0.576% [at 0.349 µM]

C=CCn1c(=O)n(CC=C)c(=O)n(CC=C)c1=O
Potency [1]: inactive | Potency [2]: inactive

C=C(C)C(=O)Nc1ccc(Cl)c(Cl)c1
Potency [1]: inactive | Potency [2]: inactive

C=CCOC(=O)c1ccccc1C(=O)OCC=C
Potency [1]: inactive | Potency [2]: inactive

COc1nccnc1CC(C)C
Potency [1]: inactive | Potency [2]: inactive

FC(F)(F)C(Cl)(Cl)Cl
Potency [1]: inactive | Potency [2]: inactive

CC(=N\O)/C(C)=N/O
Potency [1]: inactive | Potency [2]: inactive

CCCCC1CCCCC(=O)O1 (centres undefined)
Potency [1]: inactive | Potency [2]: inactive

NC(=O)N1c2ccccc2C=Cc2ccccc21
Potency [1]: inactive | Potency [2]: inactive

NC(=O)c1cn(Cc2c(F)cccc2F)nn1
Potency [1]: inactive | Potency [2]: inactive

CCCC(C)C(=O)O (centres undefined)
Potency [1]: inactive | Potency [2]: inactive
